Measured values published in the supplement of paper PMC12669032.

Experiments:
Experiment in all cases: growth AUC relative to DMSO control (median of replicates) (fraction); higher = more growth (less inhibition), active = hit call of the paper
Conditions in all cases: 20 µM; 24 h;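 active = AUC reduced over 20% with Padj below 0.05 in at least 2 of 3 replicates; inactive = otherwise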
[1] = system: Akkermansia muciniphila
How it was run: (§1)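 Gut bacteria were grown singly in mGAM at 37 °C without oxygen, from OD600 0.05, alongside 20 µM compound in 1% DMSO, and OD600 was read each hour for 24 h. Area under the growth curve was normalised to the median of solvent-only wells per plate, or to row and column medians on the industrial chemical plate. The minimum OD was set to 0 beforehand, and the reported value is the median of three biological replicates grown on separate days.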

[2] = system: Bacteroides caccae
How it was run: as §1

[3] = system: Bacteroides clarus
How it was run: as §1

[4] = system: Bacteroides dorei
How it was run: as §1

[5] = system: Bacteroides stercoris
How it was run: as §1

[6] = system: Bacteroides thetaiotaomicron
How it was run: as §1

[7] = system: Bacteroides uniformis
How it was run: as §1

[8] = system: Bifidobacterium longum subsp. longum
How it was run: as §1

[9] = system: Clostridium difficile
How it was run: as §1

[10] = system: Collinsella aerofaciens
How it was run: as §1

[11] = system: Coprococcus comes
How it was run: as §1

[12] = system: Escherichia coli ED1a
How it was run: as §1

[13] = system: Escherichia coli IAI1
How it was run: as §1

[14] = system: Eubacterium rectale
How it was run: as §1

[15] = system: Fusobacterium nucleatum subsp. animalis
How it was run: as §1

[16] = system: Lactobacillus gasseri
How it was run: as §1

[17] = system: Lactobacillus paracasei
How it was run: as §1

[18] = system: Odoribacter splanchnicus
How it was run: as §1

[19] = system: Parabacteroides distasonis
How it was run: as §1

[20] = system: Parabacteroides merdae
How it was run: as §1

Measured: growth AUC

CCNc1nc(NC(C)(C)C)[nH]c(=O)n1
inactive: [1] 1 | [2] 0.937 | [3] 0.98 | [4] 1.01 | [5] 1.17 | [6] 0.969 | [7] 0.983 | [8] 1.03 | [9] 0.951 | [10] 0.95 | [11] 0.988 | [12] 1.02 | [13] 0.987 | [14] 1.03 | [15] 0.99 | [16] 0.899 | [17] 1.04 | [18] 0.948 | [19] 1.01 | [20] 0.994

CCc1ccc(O)cc1
inactive: [1] 0.993 | [2] 0.884 | [3] 1.01 | [4] 0.95 | [5] 1.24 | [6] 0.989 | [7] 1.01 | [8] 1.01 | [9] 0.957 | [10] 0.919 | [11] 0.934 | [12] 1.02 | [13] 0.997 | [14] 0.988 | [15] 1.13 | [16] 0.963 | [17] 0.84 | [18] 0.979 | [19] 1.02 | [20] 0.968

CCOC(=O)C1CC(=O)C(=C(O)C2CC2)C(=O)C1 (stereo not given)
inactive: [1] 1.01 | [2] 1.03 | [3] 0.965 | [4] 0.979 | [5] 0.982 | [6] 1 | [7] 0.972 | [8] 1.03 | [9] 1.01 | [10] 0.986 | [11] 1.02 | [12] 0.972 | [13] 1.01 | [14] 0.961 | [15] 1.01 | [16] 1.01 | [17] 0.937 | [18] 0.976 | [19] 0.984 | [20] 1.03

Cc1nn(C)c(OCC(=O)c2ccccc2)c1C(=O)c1ccc(Cl)cc1Cl
active: [19] 0.674
inactive: [1] 1.04 | [2] 0.955 | [3] 0.978 | [4] 0.987 | [5] 1.17 | [6] 0.933 | [7] 0.852 | [8] 0.992 | [9] 0.947 | [10] 1.01 | [11] 1.02 | [12] 0.995 | [13] 1 | [14] 1.04 | [15] 1.02 | [16] 1.02 | [17] 0.991 | [18] 0.961 | [20] 0.926

CCCCOC(=O)C(C)Oc1ccc(Oc2ccc(C(F)(F)F)cn2)cc1 (stereo not given)
active: [8] 0.681
inactive: [1] 1.13 | [2] 1.01 | [3] 0.977 | [4] 0.951 | [5] 1.08 | [6] 0.959 | [7] 0.891 | [9] 1.01 | [10] 0.963 | [11] 0.987 | [12] 1.02 | [13] 1.01 | [14] 1.09 | [15] 0.997 | [16] 0.914 | [17] 0.985 | [18] 1.02 | [19] 0.768 | [20] 0.961

CC(C)(C)C(=O)C(Oc1ccc(Cl)cc1)n1ccnc1 (stereo not given)
inactive: [1] 1.07 | [2] 0.971 | [3] 0.987 | [4] 0.98 | [5] 1.04 | [6] 0.944 | [7] 0.984 | [8] 1.01 | [9] 0.962 | [10] 0.94 | [12] 1.03 | [13] 0.994 | [15] 1.02 | [16] 0.918 | [17] 0.971 | [18] 0.994 | [19] 0.938 | [20] 0.96
active: [11] 0.629 | [14] 0.414

CCc1nc2ncnn2c(N)c1CCCCCC(=O)O.Cl
inactive: [1] 1.06 | [2] 1.03 | [3] 1.07 | [4] 1.03 | [5] 1.14 | [6] 0.988 | [7] 1.02 | [8] 0.963 | [9] 1.01 | [10] 0.996 | [11] 1.03 | [12] 1.02 | [13] 1.04 | [14] 1.11 | [15] 1.14 | [16] 1.08 | [17] 0.977 | [18] 1.04 | [19] 0.99 | [20] 1.06

CC(C)(C)C(O)/C(=C\c1ccc(Cl)cc1)n1cncn1 (stereo not given)
inactive: [1] 1.05 | [2] 0.903 | [3] 0.987 | [4] 0.919 | [5] 1.19 | [6] 0.958 | [7] 0.973 | [8] 1.04 | [9] 0.991 | [10] 0.969 | [11] 1.03 | [12] 0.988 | [13] 1.03 | [14] 0.978 | [15] 0.987 | [16] 0.943 | [17] 1.05 | [18] 0.976 | [19] 0.959 | [20] 0.948

CC(C)([CH2][Sn]([CH2]C(C)(C)c1ccccc1)([CH2]C(C)(C)c1ccccc1)[O][Sn]([CH2]C(C)(C)c1ccccc1)([CH2]C(C)(C)c1ccccc1)[CH2]C(C)(C)c1ccccc1)c1ccccc1
inactive: [1] 1.07 | [2] 0.969 | [3] 1.01 | [4] 0.989 | [5] 0.969 | [6] 1.02 | [7] 0.993 | [8] 1.02 | [9] 0.956 | [10] 1.01 | [11] 0.98 | [12] 0.999 | [13] 0.978 | [14] 0.998 | [15] 1.03 | [16] 0.963 | [17] 0.988 | [18] 1.06 | [19] 1.04 | [20] 0.954

COC1CCC2(CC1)NC(=O)C(c1cc(C)ccc1C)=C2OC1OC(CO)C(O)C(O)C1O (stereo not given)
inactive: [1] 1.1 | [2] 0.946 | [3] 1.02 | [4] 0.993 | [5] 1.21 | [6] 0.984 | [7] 1.02 | [8] 1 | [9] 1.02 | [10] 1.01 | [11] 1.03 | [12] 1.03 | [13] 1.03 | [14] 1.1 | [15] 1.17 | [16] 0.948 | [17] 1.01 | [18] 0.994 | [19] 1.01 | [20] 1.05

CCOC(=O)CSc1nc(C(C)(C)C)nn1C(=O)N(C)C
inactive: [1] 1.03 | [2] 0.951 | [3] 0.96 | [4] 0.94 | [5] 0.815 | [6] 0.978 | [7] 0.989 | [8] 0.96 | [9] 1.01 | [10] 0.931 | [11] 0.985 | [12] 0.961 | [13] 0.947 | [14] 1.05 | [15] 0.918 | [16] 0.91 | [17] 0.956 | [18] 0.948 | [19] 0.896 | [20] 0.947

O=c1cccc2n1CCn1c-2cccc1=O
inactive: [1] 1.11 | [2] 1.03 | [3] 0.986 | [4] 0.918 | [5] 1 | [6] 0.995 | [7] 1.02 | [8] 0.969 | [9] 0.993 | [10] 0.98 | [11] 1.01 | [12] 0.992 | [13] 0.968 | [14] 0.956 | [15] 0.971 | [16] 0.982 | [17] 1.02 | [18] 0.982 | [19] 1.04 | [20] 1.01

CCc1cccc(CC)c1N(COC)C(=O)C(=O)O
inactive: [1] 0.957 | [2] 1.03 | [3] 0.971 | [4] 1.01 | [5] 1.03 | [6] 1.03 | [7] 1.02 | [8] 0.989 | [9] 1.02 | [10] 1.03 | [11] 0.981 | [12] 1.05 | [13] 0.999 | [14] 0.948 | [15] 1.04 | [16] 0.999 | [17] 1 | [18] 1.01 | [19] 1.02 | [20] 0.991

O.O.O=[N+]([O-])c1ccc([O-])cc1.[Na+]
inactive: [1] 1.02 | [2] 0.999 | [3] 1 | [4] 0.988 | [5] 1.09 | [6] 1.02 | [7] 0.989 | [8] 1.08 | [9] 1.04 | [10] 1.02 | [11] 1.09 | [12] 1.05 | [13] 1.01 | [14] 0.918 | [15] 0.968 | [16] 1.01 | [17] 1.04 | [18] 0.85 | [19] 0.971 | [20] 0.994

Cc1nn(C)c(F)c1C(=O)Nc1ccccc1C(C)CC(C)C (stereo not given)
inactive: [1] 0.94 | [2] 0.97 | [3] 0.959 | [4] 0.988 | [5] 1.04 | [6] 0.968 | [7] 0.947 | [8] 0.992 | [9] 0.982 | [10] 1.02 | [11] 0.985 | [12] 1.02 | [13] 1.01 | [14] 0.932 | [15] 0.977 | [16] 1.03 | [17] 0.97 | [18] 0.899 | [19] 0.96 | [20] 0.946
